Reference: PubChem BioAssay (NCI)
About 83,000 compounds went through this panel and 20% of them were active in at least one assay; those are over-represented in the sample as a whole.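 Compound tested at a single concentration for 48 hours in 96-well plates; a percent growth value below 10 was scored as active.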 Values without a mark were called inactive. Calls of active or inactive are those of the source.

Test system: HOP-62 NSCLC
Assay: NCI-60 one-dose screen, 48 h (100 = growth as untreated, 0 = no growth, -100 = all killed)
Settings: 10 µM unless noted
Description: Growth inhibition of the HOP-62 human Non-Small Cell Lung tumor cell line is measured as a screen for anti-cancer activity. Cells are grown in 96 well plates and exposed to the test compound for 48 hours. Compounds are tested at a single concentration, which is 10^-5 M for most compounds. The reported endpoint is percent growth (GI% or GIPRCNT), where numbers from 0 - 100% represent growth inhibition, and numbers from -100% - 0 represent cell death. For example, a value of 40 represents 60% growth inhibition. A value of 0 means no net growth occurred over the course of the experiment. A value of -40 indicates 40% of cells at the beginning of the experiment died by the end of the experiment. A value of -100 means all cells are dead at the end of the experiment.
NCI-60 Human Tumor Cell Lines Screen was performed using the standard one-dose NCI protocol, which is described in more detail at https://dtp.cancer.gov/discovery_development/nci-60/default.htm.
Compounds with GIPRCNT values below 10 were considered active. Activity score was based on GIPRCNT using the following formula: […]
Score is 0 for GIPRCNT values of 100 or above, 50 for GIPRCNT values of 0, and 100 for GIPRCNT values of -100.

| SMILES | growth |
| --- | --- |
| CN(C)c1ccc2c(c1)/C(=N/O)c1ccccc1-2 | 92.2% |
| OC(CCC(O)(c1ccccc1)c1ccccc1)(c1ccccc1)c1ccccc1 | 114% |
| COc1ccc(C2=NN(C(C)=O)C(c3cc(OC)c(OC)c(OC)c3)C2)cc1 (stereo not given) | 105% |
| COc1cc(/C=C/C(=O)c2c(-c3ccc(F)cc3)nc3sc(C)nn23)cc(OC)c1OC | 9.53% (active) |
| CN1CCN(Cc2ccc(NC(=O)c3[nH]ncc3Nc3ccnc4ccnn34)cc2)CC1 | 93.5% |
| OC(c1cc(C(F)(F)F)nc2c(C(F)(F)F)cccc12)C1CCCCN1 (stereo not given) | 74.4% |
| C=C(C)[C@H]1CC/C(C)=C/CC[C@]2(C)O[C@H]2CC/C(C=O)=C\C1O (stereo not given in full) | 105% |
| COc1cc(C2NC(c3ccc(Cl)cc3)C(C)/C(=N/NC(N)=S)C2C)cc(OC)c1OC (stereo not given) | 99% |
| CC/C(=C\c1ccc(N(C)C)cc1)c1ccncc1 | 46.6% |
| O=C1OCCCCCCCCCC#Cc2ccccc21 | 99.7% |
| CCCCCCOc1ccc(/C=N/NC(N)=S)cc1 | 100% |
| Clc1ccccc1[C@@H]1C[C@@H]2Cc3cc(Br)c4ccccc4c3N1O2 | 54.3% |
| C[n+]1ccc(C#N)c2ccccc21 | 94.4% |
| COC(=O)[C@]1(C(C)C)N[C@H](c2cn(-c3ccccc3)nc2-c2ccccc2)[C@@H]2C(=O)N(c3ccc(Cl)cc3)C(=O)[C@@H]21 | 95.7% |
| Cc1nn(-c2ccc(Br)cc2)c2nc3c(nc12)C(=O)C(=O)c1ccccc1-3 | 91.7% |
| COc1cc(C2=NN(C(C)=O)C(c3ccc(OC(C)=O)cc3OC(C)=O)O2)c(OC(C)=O)c2ccccc12 (stereo not given) | 24.3% |
| N#Cc1c(N2CCOCC2)nc2sc3cc(Cl)ccc3n2c1=N | 90.2% |
| COC(=O)c1ccc2c(c1)nc(-c1ccc(O)c(OC)c1)n2-c1cc(C(C)(C)C)[nH]n1 | 128% |
| O=C(/C=C/c1ccc(Cl)cc1)c1ccccc1 | 115% |
| COc1ccc(COC(C)=O)cc1 | 101% |

| SMILES | growth |
| --- | --- |
| Cc1nn(-c2ccccc2)c(Cl)c1C(CC(=O)c1ccc(Cl)cc1)CC(=O)c1ccc(Cl)cc1 | 97.8% |
| COc1ccc(-c2c(N)noc2-c2cc(OC)c3c(c2)OCCO3)cc1 | 23% |
| C/C(=C\CCc1ccsc1)CC/C=C(\C)CCCN1CCC(CO)CC1 | 62.1% |
| CCC(O)C(C)(C)C (stereo not given) | 115% |
| Cc1scc2c1N(C(=O)CN1CCN(C)CC1)c1ccccc1NC2=O | 103% |
| Cc1cc2cn3c4cccnc4[nH]c(=O)c3c2cc1C | 46.8% |
| O=C(/C=C/c1cc2ccccc2[nH]c1=O)c1ccc(O)cc1 | 42.5% |
| Nc1ccc2c(c1)/C(=N/O)c1cc([N+](=O)[O-])ccc1-2 | 91.7% |
| Nc1ncc(-c2cnn(C3CCNCC3)c2)cc1-c1nc2cc(Cl)ccc2o1 | -98.1% (active) |
| O=C(Nc1nc(-c2ccc(Cl)cc2)cs1)c1cc(O)c(O)c(O)c1 | 38.6% |
| C[C@]12CC[C@@H]3c4ccc(O)cc4CC[C@H]3[C@@H]1CC[C@@H]2NS(=O)(=O)c1cccc(Br)c1 | -16.6% (active) |
| COc1cc2c(cc1OCCCOc1ccc(-c3cc4ccccc4c4ccccc34)cc1)N=C[C@@H]1CCCN1C2=O | -45% (active) |
| COc1ccc(C2CC(c3cccc(Nc4ccnc5cc(Cl)ccc45)c3)=NN2C=O)cc1 (stereo not given) | 27% |
| c1cncc(CNc2ccccc2-c2nnc(Nc3ccc4c(c3)OCO4)o2)c1 | 27.2% |
| COc1cc(C2C=C(c3ccc(C)cc3)Nc3nc(SC)[nH]c(=O)c32)ccc1Oc1ccnc2cc(Cl)ccc12 (stereo not given) | 113% |
| Clc1cc(Cl)c(OCC#CI)cc1Cl | 108% |
| COc1cc2c(-c3nc4cc(Cl)c(F)cc4s3)cc(=O)oc2c(C)c1OC | -65.7% (active) |
| Cc1ccc(NC(=O)Nc2ccc(-c3cccnc3)cc2N2CCC(CO)CC2)cc1 | 24.9% |
| C=C(C[C@@](O)(C(=O)Oc1ccccc1)C(=O)C1CCCCC1)c1ccccc1 | 108% |
| O=C(Cn1ccnc1)NC(c1ccccc1)c1ccccc1 | 96% |
